PubChem BioAssay AID485344 (National Center for Advancing Translational Sciences (NCATS), 2010)
Out of some 340,000 compounds screened, about 6,900 (2%) were called active. Cut-off read from the data, not from the text of the source: active = inhibition above about 30%; inactive = below that, where a call was filed. For the sample, actives were picked, then their nearest neighbours and some compounds at random.

What follows are compounds tested against D(2) dopamine receptor (Homo sapiens) (UniProt P14416) (assay: HTS Assay for Allosteric Antagonists of the Human D2 Dopamine Receptor: Primary Screen for Antagonists). Conditions: HEK293 TREx D2 cells, calcium flux, dopamine EC80; at 10 µM; hits give high values.
Excerpt: NIH Chemical Genomics Center [NCGC] NIH Molecular Libraries Probe Centers Network [MLPCN] MLPCN Grant: NS064831-01 Assay Submitter (PI): David Sibley Dopamine receptors (DARs) are involved in the etiology and/or therapy of a number of neuropsychiatric and endocrine disorders. For instance, all receptor-based antiparkinsonian drugs work via stimulating the D2 DAR subtype whereas all FDA-approved antipsychotic agents are antagonists of this receptor. […] There are three different types of allosteric modulators that we are seeking, two of which will stimulate or augment receptor signaling, allosteric agonists and potentiators, while the third, allosteric antagonists, will attenuate receptor signaling. The present primary screening assay measures compound antagonism after an EC80 addition of dopamine by tracking calcium flux in a […], inducible Hek293 Trex D2 cell line.
Freshly passaged cells are plated in 1536 well black, clear bottom plates at a density of 4000 cells/well in 3 ul of complete media containing 1x tetracycline inducer. After an overnight incubation at 30 C in 5% CO2, cells are loaded with 2 ul of the no wash Calcium Assay Kit (ABD Bioquest) and incubated at room temperature for 30 to 90 minutes. Agonist read: A 10 cycle (1 second/cycle) baseline measurement is taken and then the FDSS online 1536 pintool delivers 23 nl of compound library (as well as dopamine controls) to the plate. The plate is measured for kinetically at 1 cycle/sec for 180 seconds. Following the 180 second read, 1 ul of an EC80 (negative modulation assay) is delivered by an onboard pipette head. Measurements are taken kinetically for an additional 180 seconds.
Note: 0% is about no effect.

Chain of D(2) dopamine receptor (Homo sapiens) (P14416 whole entry, looked up): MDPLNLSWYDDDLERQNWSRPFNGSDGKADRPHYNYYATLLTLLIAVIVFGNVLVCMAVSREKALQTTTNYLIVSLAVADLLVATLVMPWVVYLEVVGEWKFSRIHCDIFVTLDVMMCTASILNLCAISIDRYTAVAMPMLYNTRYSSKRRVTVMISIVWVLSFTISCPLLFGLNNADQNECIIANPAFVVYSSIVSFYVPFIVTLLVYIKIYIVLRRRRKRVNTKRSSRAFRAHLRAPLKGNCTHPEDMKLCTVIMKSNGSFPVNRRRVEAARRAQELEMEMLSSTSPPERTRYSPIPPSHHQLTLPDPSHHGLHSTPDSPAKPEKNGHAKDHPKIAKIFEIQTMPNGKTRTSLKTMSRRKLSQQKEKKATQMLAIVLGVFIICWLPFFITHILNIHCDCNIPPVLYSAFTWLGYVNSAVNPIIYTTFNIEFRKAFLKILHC

inhibition, active:
COc1cc(OC)cc(C(=O)NCC(=O)N2CCCCCCC2)c1 33.6%
CC(CCc1ccccc1)NC(=O)c1cnc(Cl)c(Cl)c1 (stereo not drawn) 43.2%
O=C(CN1CCC(O)(c2ccccc2)CC1)Nc1ccc2c(c1)OCCO2 94.9%
CCC(=O)Nc1ccc2c(c1)nc(CCN1CCN(c3ccccn3)CC1)n2C 57%
N#CCCCn1c(O)c(N=NC(=O)C(O)c2ccccc2)c2ccccc21 (stereo not drawn) 38.5%
COc1cccc(C(=O)N2CCCC(CCC(=O)NCc3ccc(F)c(F)c3)C2)c1 (stereo not drawn) 34.4%
COc1ccc(-n2c(SCC(=O)NCc3cccs3)nnc2-c2ccoc2C)cc1 42.5%
CS(=O)(=O)N(CC(O)Cn1c2ccccc2c2ccccc21)c1cccc2ccccc12 (stereo not drawn) 31.2%
COC(=O)Cc1cc(=O)n(-c2nc3ccccc3s2)[nH]1 36.2%
C/C=C/c1ccc(OCCCCN2CCC(C)CC2)c(OC)c1 45.6%
CCn1c(SCC(=O)Nc2nccs2)nnc1-c1ccco1 83%

inhibition, inactive:
O=C(NCCS(=O)(=O)N1CCN(c2ccccc2)CC1)c1ccco1 9.95%
C[C@H](NC(=O)c1ccccc1Cl)C(=O)OCC(=O)N1CCN(c2ccccc2)CC1 8.27%
COc1cccc(C(=O)NNC(=O)c2cccc(F)c2)c1 0.993%
OC(CNCCc1ccc(Cl)cc1Cl)COc1ccccc1 (stereo not drawn) -28.1%
Cc1cc(C(=O)NC2CC(C)(C)Cc3c2cnn3-c2ccccc2)n[nH]1 (stereo not drawn) -16%
CN(CC(=O)NC1CCCCC1)S(=O)(=O)c1ccc(Br)s1 3.02%
CC1CCCC(NC(=O)c2cc(S(=O)(=O)N3CCCCC3)ccc2Cl)C1C (stereo not drawn) -4.83%
O=c1ccc2c(-c3ccccc3S(=O)(=O)O)c3ccc(O)c(O)c3oc-2c1O 13.3%
CC(OC(=O)CNC(=O)c1ccc(Cl)c([N+](=O)[O-])c1)C(=O)NCc1ccco1 (stereo not drawn) 26.5%
Cn1c(N)c(C(=O)COC(=O)/C=C/c2cccc(C(F)(F)F)c2)c(=O)n(C)c1=O -16.8%
CC(C)N(Cc1nnc(-c2ccccc2Br)o1)C(=O)c1cc(Cl)nc2ccccc12 -0.847%
Cc1[nH]c2ccccc2c1C(=O)C(C)Sc1nnc(C2CC2)o1 (stereo not drawn) -40.9%
Cc1nc2ccccc2c(=O)n1NC(=O)c1ccc(Cl)c([N+](=O)[O-])c1 11.3%
Cc1ccc(CN2CCN(/N=C/c3cccnc3)CC2)c(C)c1 -10.4%
Cc1cccc(CN2CCC(CNC(=O)Nc3ccc(F)c(Cl)c3)CC2)c1 -7.23%
CC(C)C(NC(=O)c1c(F)cccc1F)C(=O)NCc1ccncc1 (stereo not drawn) -6.22%
CC(=O)NC12CC3CC(C1)CC(C(=O)N1CCN(S(=O)(=O)c4cccs4)CC1)(C3)C2 -3.14%
O=[N+]([O-])c1cc(S(=O)(=O)NCCc2ccccn2)ccc1Cl 9.65%
CC1CN(c2nc(Nc3ccccc3)nc(N)c2[N+](=O)[O-])CC(C)O1 (stereo not drawn) 13.4%
Cc1ccc(S(=O)(=O)Cc2cc(-c3ccc(Cl)cc3)no2)cc1 -17%
COc1ccccc1N1CCN(CCCCOc2ccc(F)cc2)CC1 1.05%
CCOC(=O)[C@H]1[C@H]2COc3ccc(C)cc3[C@@H]2N2C(=O)CN(Cc3ccc(F)cc3)C(=O)[C@@]12C -3.67%
COc1ccc(C2=NN(C(=O)CSc3nc(=O)n4ccc(C)cc4n3)C(c3ccc(C)cc3)C2)cc1 (stereo not drawn) -6.53%
Cc1ccc(S(=O)(=O)N2CCC(C(=O)OCC(=O)N(C)c3ccccc3)CC2)cc1C -7.26%
O=C(NCc1ccncc1)c1cccc(NS(=O)(=O)c2ccc(F)c(F)c2)c1 26.4%
C=CCc1ccccc1OCC(O)CN1CCN(CCO)CC1 (stereo not drawn) -21.6%
O=C(CSc1nc2[nH]c(=O)[nH]c(=O)c2s1)Nc1cccc(F)c1 -3.77%
O=C(CCCc1ccccc1)NCc1ccccc1 7.76%
COc1ccc(CC(=O)Nc2c3c(nn2-c2cccc(Cl)c2)CS(=O)C3)cc1 (stereo not drawn) -9.37%
Cc1ccc(CNC(=O)c2cccc3c2C(=O)c2ccc(N4CCC(C)CC4)cc2S3(=O)=O)cc1 -2.45%
COc1ccc(C2CC(c3cccs3)=NN2C(=O)CSc2nnc(N)s2)cc1OC (stereo not drawn) -3.75%
CCC(C(=O)OCC(=O)Nc1c(Cl)cc(Cl)cc1Cl)c1ccccc1 (stereo not drawn) -3.7%
O=C(Cn1c(=O)sc2ccccc21)Nc1ccc2c(c1)OCCO2 -10.2%
CC(OC(=O)c1ccccc1NCCO)C(=O)Nc1ccnn1C(C)C (stereo not drawn) -18.3%
CC(C)CCN1CCN(C/C=C/c2ccco2)CC1CCO (stereo not drawn) -9.65%
COCCN1C(=O)c2oc3c(C)cc(C)cc3c(=O)c2C1c1cccc(O)c1 (stereo not drawn) 8.13%
C=CCc1ccc(OCC(O)CN2CCN(Cc3ccccc3)CC2)c(OC)c1 (stereo not drawn) 0.147%
Cc1ccn2c(=O)nc(SCC(=O)NCc3ccc(F)cc3)nc2c1 17.8%
CC1(C)CC(=O)C=C(c2ccc(Cl)c(C(F)(F)F)c2)C1 4.19%
COCCNc1nnc(SCC(=O)NNC(=O)c2ccco2)s1 -27.3%
Cc1ccc(F)cc1NC(=O)CSCc1c(C)noc1C 13.7%
CSCCC(NC(=O)COc1ccccc1)C(=O)N(C)CC(=O)Nc1ccc(C)cc1 (stereo not drawn) -24.9%
O=C(COC(=O)c1ccc2ncsc2c1)Nc1ccc(Cl)cc1 18.7%
CC(C)CN(C(=O)CSc1ncnc2sccc12)C1CCS(=O)(=O)C1 (stereo not drawn) 6.11%
CCCn1nc(C(=O)NNC(=O)CCOc2ccccc2OCC)c2ccccc2c1=O 17.8%
CCOc1ccccc1-c1nc(CN2CCC(C(=O)N3CCOCC3)CC2)c(C)o1 -1.66%
Cc1ccc(OCC(=O)Nc2ccccc2C(=O)NC2CC2)cc1 -3.15%
